Results filed as inconclusive are left out. Entries that show only a call come without a potency. The source made the active and inactive calls. The call rests on the fitted dose curve; in most records, active means well fitted curve in the direction sought with a large enough effect; inconclusive means small, poorly fitted or top-dose-only effect, or effect the other way, or another doubt; inactive means no such curve, though single readings can be large or run the other way.
These compounds were tested against Pyruvate kinase PKLR (Homo sapiens) (UniProt P30613) (assay: Secondary LDH Assay for Activators of Human Reticulocyte Pyruvate Kinase: for Probe SAR). Details: purified hPK-R, LDH-coupled NADH fluorescence kinetic; series mostly up to 58.4 µM.
Pyruvate kinase PKLR (Homo sapiens), sequence (P30613 whole entry, looked up): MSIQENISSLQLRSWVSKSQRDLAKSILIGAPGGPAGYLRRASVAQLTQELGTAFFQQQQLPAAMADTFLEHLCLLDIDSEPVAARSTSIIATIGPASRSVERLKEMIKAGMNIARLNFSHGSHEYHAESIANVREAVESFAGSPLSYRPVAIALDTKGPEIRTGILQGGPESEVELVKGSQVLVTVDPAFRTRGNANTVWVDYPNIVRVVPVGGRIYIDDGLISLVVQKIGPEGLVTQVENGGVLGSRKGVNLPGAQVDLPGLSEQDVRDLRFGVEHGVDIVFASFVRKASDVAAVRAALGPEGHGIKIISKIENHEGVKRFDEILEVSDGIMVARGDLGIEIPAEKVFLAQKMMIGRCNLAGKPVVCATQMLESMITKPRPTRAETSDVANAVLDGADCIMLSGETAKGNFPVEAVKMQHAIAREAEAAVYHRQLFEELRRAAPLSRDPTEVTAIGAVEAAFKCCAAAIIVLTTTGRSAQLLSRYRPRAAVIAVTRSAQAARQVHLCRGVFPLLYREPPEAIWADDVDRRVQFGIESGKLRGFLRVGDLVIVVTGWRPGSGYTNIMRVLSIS
From the text: NIH Chemical Genomics Center [NCGC] Wael M. Rabeh, Lyudmila Nedyalkova and Hee-Wan Park [Structural Genomics Consortium, 100 College St. Toronto, Ontario, Canada] NCGC Assay Overview: Human pyruvate kinase reticulocyte (hPK-R) enzyme was supplied as a highly purified (>95% pure) preparation from Structural Genomics Consortium in Toronto (Ontario, Canada) and a secondary assay was used to evaluate compounds. This assay couples the formation of pyruvate from hPK-R using lactate dehydrogenase (LDH) and NADH. The depletion of NADH is followed in a fluorescent-based kinetic assay that follows the formation of pyruvate to lactate, as catalyzed LDH. Pyruvate kinase substrates, PEP and ADP, were present in the assay at 0.1 mM and 4 mM respectively. In this kinetic assay initial rates were determined by following the fluorescence of NADH depletion.
NCGC Assay Protocol Summary: Three uL of substrate mix (final concentration, 50 mM Tris-Cl pH 8.0, 200 mM KCl, 15 mM MgCl2, 0.1 mM PEP, 4.0 mM ADP, and 0.2 mM NADH) was dispensed into black-solid 1536 well plates. 23 nL of compounds were delivered by a pin tool and 1 uL of enzyme mix (final concentrations, 10 nM hPK-R and 1 uM of LDH) was added. Plates were immediately placed in ViewLux (Perkin Elmer) and NADH fluorescence was determined at 30 second exposure intervals for between 3 and 6 minutes. Data were normalized to the uninhibited and EC100 activation using known activators such as fructose-bis-phosphate.

SMILES	Potency
O=C1CCc2cc(S(=O)(=O)Nc3cccc(Cl)c3)ccc2N1	inactive
CCNc1cccc(S(=O)(=O)N2CCN(S(=O)(=O)c3ccc4c(c3)OCCO4)CC2)c1	inactive
COc1ccc(S(=O)(=O)Nc2ccc(C)c(C)c2)cc1	inactive
COc1ccc(OC2=NS(=O)(=O)c3ccccc32)cc1	inactive
Cc1ccc(N(C)S(=O)(=O)c2ccc3c(c2)CCC(=O)N3)cc1C	inactive
O=C1c2ccccc2C(=O)N1C1CCCCC1	inactive
COc1cccc(N2C(=O)c3ccccc3C2=O)c1	inactive
Cc1cccc(NS(=O)(=O)c2ccc3c(c2)CCC(=O)N3)c1	inactive
Cc1ccc(N[S+](=O)([O-])c2cc3c(cc2CCc2ccccc2)NC(=O)CO3)cc1C	inactive
Cc1ccc2nc(-c3ccc(C)o3)c(NC3CCCC3)n2c1	inactive
Cc1ccc(NS(=O)(=O)c2ccc3c(c2)CC(=O)N3C)cc1C	inactive
O=S1(=O)N=C(Oc2ccc(Cl)cc2)c2ccccc21	inactive
O=C1c2ccccc2C(=O)N1c1cc(=O)c2ccccc2[nH]1	inactive
CC(=O)N1c2ccc(S(=O)(=O)Nc3ccc(C)c(C)c3)cc2CC1C (stereo not given)	inactive
Cc1ccc(NS(=O)(=O)c2ccc(N3CCCC3=O)cc2)cc1C	inactive
O=C1c2ccccc2C(=O)N1c1ccccn1	inactive
O=C1c2ccccc2C(=O)N1c1cccnc1	inactive
Cc1ccc(NS(=O)(=O)c2cc3c(cc2-c2ccccc2)NC(=O)CO3)cc1C	inactive
O=C1c2ccccc2C(=O)N1c1ccncc1	inactive
O=C1c2ccccc2C(=O)N1c1ccc2ncccc2c1	inactive

SMILES	Potency
O=C1CCc2cc(S(=O)(=O)NCc3ccccc3)ccc2N1	inactive
Cc1ccc(NS(=O)(=O)c2cc3c(cc2Br)NC(=O)CO3)cc1C	inactive
Cc1ccc(NS(=O)(=O)c2ccc3c(c2)CCC(C)(C)O3)cc1C	inactive
Cc1ccc(NS(=O)(=O)c2cc3c(cc2N2CCC2)NC(=O)CC3)cc1C	inactive
CCCCN1C(=O)c2ccccc2C1=O	inactive
O=C1NS(=O)(=O)c2ccccc21	inactive
Cc1cc(N2C(=O)c3ccccc3C2=O)n[nH]1	inactive
COc1cccc(OC2=NS(=O)(=O)c3ccccc32)c1	inactive
Cc1ccc(NS(=O)(=O)c2ccc3c(c2)CC(=O)N3)cc1C	inactive
Cc1ccc2nc(-c3ccc(C)o3)c(Nc3ccc4c(c3)OCO4)n2c1	inactive
Cc1ccc(NS(=O)(=O)c2ccc3c(c2)n(C)c(=O)n3C)cc1C	inactive
Cc1ccc(C)c(OC2=NS(=O)(=O)c3ccccc32)c1	inactive
Nc1cccc(S(=O)(=O)N2CCCN(S(=O)(=O)c3ccc4c(c3)OCCO4)CC2)c1	inactive
Cc1ccc(NS(=O)(=O)c2ccc3[nH]c(=O)[nH]c3c2)cc1C	inactive
O=C1CCc2cc(S(=O)(=O)Nc3ccccc3Cl)ccc2N1	inactive
O=C1CCc2cc(S(=O)(=O)Nc3ccc(-c4ccccc4)cc3)ccc2N1	inactive
COc1cccc(NS(=O)(=O)c2ccc3c(c2)CCC(=O)N3)c1	inactive
O=C1c2ccccc2C(=O)N1c1ccc(Cl)cc1	inactive
Cc1cccc(OC2=NS(=O)(=O)c3ccccc32)c1	inactive
COc1ccccc1NS(=O)(=O)c1ccc2c(c1)CCC(=O)N2	inactive

From PubChem BioAssay AID2562 (National Center for Advancing Translational Sciences (NCATS), 2010)
